Compound activity from PubChem BioAssay.
This is a sample that favours compounds with a hit; in the whole collection about 3% have one here.
ALOX12 inh = Primary qHTS assay for inhibitors of human arachidonate 12S-lipoxygenase (ALOX12): Round 2; Polyunsaturated fatty acid lipoxygenase ALOX12 (Homo sapiens), P18054; purified 12hLO, xylenol orange hydroperoxide absorbance; 1.1% of 580,000 active; Potency, µM (top dose mostly 108 µM), for inactives: top-dose activity change, negative = inhibition, most hits filed as inhibitors; active = well fitted inhibition curve with a large enough effect; inconclusive = small, poorly fitted or top-dose-only effect, or another doubt; inactive = no such curve, though single readings can be large or run the other way; note: potency is the fitted concentration of half-maximal effect; % is set by controls: 0 for no effect and ±100 for the full control effect
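Purified human 12hLO at 150 nM in 25 mM Hepes, 0.01% Triton X-100, pH 7.0, preincubated 15 min at room temperature with compound. Reaction started with 40 uM arachidonic acid, 30 min at room temperature. Hydroperoxide measured by Fe-xylenol orange, 573/405 nm absorbance ratio.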
ClpP mod = qHTS Assay for Activators of ClpP | 1.9% of 340,000 active | purified B. subtilis ClpP, FRET peptide cleavage, 20 min | AID 651965, 2013 | Potency, µM (titrated, usually from 57.5 µM), for the others: at the top dose activity change, negative = active; active = well fitted falling curve with a large enough effect; inconclusive = small, poorly fitted or top-dose-only effect; inactive = no such curve, though single readings can be large or run the other way; note: potency is the fitted concentration of half-maximal effect; the source files actives as falling curves though it sought activators and does not explain the sign; nearly all actives have a fitted effect of over 65% in size
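Buffer: 100 mM Tris/HCl pH8, 100 mM KCl, 0.05% low protease BSA, 2.5% glycerol, 0.01% Tween-20. ClpP 10 microg/mL final; 20 min RT; delta FRET normalized to ADEP and DMSO controls.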
KCNH2 3.1 block = qHTS for Inhibitors of KCHN2 3.1: Mutant qHTS | 0.95% of 340,000 active | U2OS KCNH2 3.1, thallium flux FluxOr; stronger effect = lower value | Potassium voltage-gated channel subfamily H member 2, brain isoform KCNH2 3.1 (human) | AID 720553, 2013 | activity change, % (tested at about 1.8 µM);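 active = maximum activity change below -70%; inconclusive = maximum activity change from -70% to -50%; inactive = maximum activity change above -50%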;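 note: thallium influx rate constant from kinetic fluorescence after stimulation buffer; % is set by controls: 0 for no effect and ±100 for the full control effect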
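Measured as rate of thallium-driven FluxOr signal in transduced U2OS cells carrying the 3.1 channel, read kinetically for 2 min upon stimulation; values are rate constants scaled to DMSO control wells.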
hERG WT inh = qHTS for Inhibitors of KCHN2 3.1: Wildtype qHTS. Voltage-gated inwardly rectifying potassium channel KCNH2 (Homo sapiens), Q12809. U2OS, BacMam KCNH2, thallium flux FluxOr; stronger effect = lower value. activity change, % at 1.84 µM. 0.37% of 340,000 active;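 active = maximum activity change below -70%; inconclusive = maximum activity change between -70% and -50%; inactive = maximum activity change above -50%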; note: % is set by controls: 0 for no effect and ±100 for the full control effect
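U2OS cells were transduced with wild-type KCNH2 virus (2.03 x 10^8 / mL) for 4 h at room temperature, then cultured overnight at 37 C. Thallium flux was read with FluxOr dye. Rate constants were normalized to DMSO controls.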
LDHA block = qHTS assay for inhibitors of human lactate dehydrogenase; L-lactate dehydrogenase A chain (Homo sapiens), P00338; purified LDHA, NADH/diaphorase-resazurin fluorescence; stronger effect = lower value; activity change, % (values are at about 110 or 230 µM); 0.15% of 480,000 active; in the data active = activity change below about -30%; inconclusive = mostly about -25% to -30%;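 note: plate controls were DMSO wells for no effect and wells without enzyme for full effect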
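Resorufin fluorescence (ex540/em590), read at 0 and 20 min after diaphorase/resazurin addition, reports the NADH left after a 5 min room-temperature reaction of 2 nM human LDH5 with 0.06 mM NADH and 0.2 mM pyruvate.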
BCR signal inh = qHTS Assay to Find Inhibitors of Chronic Active B-Cell Receptor Signaling; ABC-DLBCL IkBa-CBG/CBR reporter, luminescence ratio, 4 h; Potency, µM (series often up to 46.1 µM), for inactives: at the top dose activity change, negative = inhibition, usual class: inhibitors; 0.05% of 340,000 active; active = well fitted inhibition curve with a large enough effect in the signal ratio, with a control signal flat, not every such curve was filed as active; inconclusive = small, poorly fitted or top-dose-only effect, or effect the other way, or a change in a side signal; the % refers to the signal ratio;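 note: potency is the fitted concentration of half-maximal effect; plate controls were basal doxycycline-induced cells for no effect and cells given 10 µM MG132 for full effect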
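Compounds up to 46 uM were incubated four hours with TMD8 cells whose green CBG68 luciferase is fused to IkappaBalpha; red CBR luminescence normalised the signal, and concentration-effect curves were fitted to fusion, red and ratio data.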
* hit, by the source's call; ? = inconclusive; / = no result shown; ! = not confirmed by another sample; [ ] = remark or other dose.

SMILES	ALOX12 inh	ClpP mod	KCNH2 3.1 block	hERG WT inh	LDHA block	BCR signal inh
COc1ccc(Nc2cc(C)nc3c(C)ccc([N+](=O)[O-])c23)cc1	?	/	/	/	-5	/
CN(CCc1ccccc1)c1cc2c(c3c1ccn3C)C1CCC2C1 (stereo not given)	45µM*	?	/	/	9	/
CCOC(=O)Cc1c(C)nc2c(-c3cccc(Br)c3)c[nH]n2c1=O	98%	14µM*	3	-19	-7	2%
Cc1ccc(-c2noc(CSc3nnc(Cc4ccccc4)n3-c3ccc(Cl)cc3)n2)cc1	-7%	0%	-74*	4	0	?
N#C/C(=C(/O)CCl)c1nc2c(s1)CCc1ccccc1-2	16µM*	-2%	9	3	24	6%
CC1(C)C=C(c2ccc(C=O)s2)CC(C)(C)N1	23%	-4%	-11	-12	-6	9%
Cn1c(SCC(=O)Nc2cccc(C(=O)O)c2)nnc1-c1cc2cc(Br)ccc2o1	-2%	/	-26	3	-34*	-1%
CCOC(=O)c1ccccc1NC(=O)c1cn(-c2ccc(C)c(C)c2)c(=O)c2ccccc12	-15%	13µM*	-16	-5	-12	4%
COc1cccc(C(=O)Nc2ccc(NC(=O)c3ccco3)c(Cl)c2)c1	-13%	/	5	-4	-11	?
Cc1ccccc1NC(=O)Cc1c(O)c2ccccc2[nH]c1=O	-2%	16µM*	2	-6	3	6%
O=C(Cn1cnc2ccccc2c1=O)Nc1nc2ccccc2s1	4%	/	-97*	-3	-3	-2%
O=C(c1cccn2c(=O)c3cc(Cl)ccc3nc12)N1CCOCC1	-10%	18µM*	-6	0	-3	?
COc1ccc(-c2[nH]nc3c2C(c2ccc4c(c2)OCO4)CC(=O)O3)cc1 (stereo not given)	45µM*	/	/	/	-11	/
Clc1ccc(-c2csc(=Nc3cccnc3)n2CCCn2ccnc2)cc1Cl	-5%	-1%	?	16	-8	?
COc1ccc(-c2cc3ccc(OCC(=O)OC(C)C)cc3oc2=O)cc1	5%	/	/	/	15	/
Cc1ccc(-n2cccn2)c(CN2CCCC(C(=O)c3sccc3C)C2)c1 (stereo not given)	1%	/	1	8	3	-4%
CC(OC(=O)c1ccc(CCNS(C)(=O)=O)cc1)C(=O)N(C)C1CCCCC1 (stereo not given)	0%	/	/	/	2	/
CC(=O)c1ccc(OCc2coc(-c3cccc(F)c3)n2)cc1	45µM*	/	/	/	-7	/
Cc1ccc(-n2nc(CO)c(C(=O)NCCCc3ccccc3)n2)cc1	?	22µM*	/	/	-2	/
O=C(CCCn1c(SCC(=O)NC2CCCCC2)nc2ccccc2c1=O)NCC1CCCO1 (stereo not given)	-14%	2%	11	2	-5	2%
CCn1c(N2CCN(C(=O)/C=C/c3ccccc3)CC2)nc2ccccc21	0%	/	-90*	?	-8	?
COCCN1CCN(Cc2cn(C)nc2-c2cccc(Cl)c2)CC1	3%	/	5	3	-4	-9%
CCS(=O)(=O)Nc1ccc(C2(C(=O)NC(C)c3ccccc3)CCCCC2)cc1 (stereo not given)	6%	/	/	/	/	/
Cc1ccccc1OCC(=O)Nc1c(C)ccc2nsnc12	-1%	8%	/	/	-4	/
CCOc1ccc(C(c2c(C)[nH]n(-c3ccccc3)c2=O)c2c(C)[nH]n(-c3ccccc3)c2=O)cc1OC	50µM*	-2%	/	/	7	/
SMILES	ALOX12 inh	ClpP mod	KCNH2 3.1 block	hERG WT inh	LDHA block	BCR signal inh
Cc1[nH]n(-c2ccccc2)c(=O)c1C(c1cccc([N+](=O)[O-])c1O)c1c(C)[nH]n(-c2ccccc2)c1=O	25µM*	-2%	-3	-4	-5	-1%
COc1cccc2c1cc1c(=O)n(CC(=O)N3CCN(c4ccc(F)cc4)CC3)nc(C)n12	-7%	20µM*	/	/	-10	/
CC(C)c1ccc(C2NC(=O)NC3=C2CCc2ccccc23)cc1 (stereo not given)	?	28µM*	1	4	18	?
Cc1n[nH]c(C)c1NC(=O)CN1CCN(S(=O)(=O)c2ccc(C(F)(F)F)cc2)CC1	-69%	-1%	-9	-9	-37*	/
c1ccc(-c2nn3c(Cn4cnc5ccccc54)nnc3s2)cc1	7.1µM*!	-1%	1	14	-7	-14%
CCN1CCN(C(=O)CN(c2cccc(C)c2)S(C)(=O)=O)CC1	-18%	/	/	/	2	/
CCCCCCSc1cc(-c2nc3cc(C)ccn3c2NCCCC)ccc1OC	?	16µM*	-111*	-80*	-1	1%
COc1ccc(-c2nc(C3CC3)nc3c2CCN(Cc2cccc4ccccc24)CC3)cc1	2%[6.33 µM]	/	/	/	/	/
CCNC(=O)CN1CCN(C(C(=O)O)c2cn(CC(=O)O)c3ccccc23)CC1 (stereo not given)	?	/	/	/	11	/
CCCOc1ccc(C(=O)Nc2cccc3ncccc23)cc1	?	/	/	/	3	/
O=C(COc1ccccc1F)Nc1ccc(O)c(-c2nc3ccccc3o2)c1	4%	/	/	/	2	/
O=C1N=c2ccc(Br)cc2=C1c1sc(=S)n(NS(=O)(=O)c2ccccc2)c1O	35µM*	/	-15	-46	13	15%
c1coc(-c2nnc3n2C2(CCCC2)Cc2ccccc2-3)c1	-2%	?	16	-1	-2	0%
O=c1c2ccccc2[nH]c(=S)n1CCc1ccccc1	-3%	7.1µM*	12	7	-6	?
N#Cc1c(N)n(CCNC(=O)c2ccccc2)c2nc3ccccc3nc12	-12%	4%	13	3	-1	4%
Cc1ncc(CN2CCN(Cc3ccccc3)C(CCO)C2)s1 (stereo not given)	0%	-2%	-7	-5	0	-1%
CN(C/C=C/c1ccccc1)Cc1cccc2ccccc12	-21%	-1%	-95*	15	-7	/
Oc1ccc(C=NNC(=S)Nc2ccc(F)cc2)c(O)c1	40µM*	/	-4	-2	0	/
COC(=O)c1sc(-c2ccccc2)cc1NC(=O)Nc1ccc(F)cc1	-11%	32µM*	/	/	0	/
